Laboratory results reported in PubChem BioAssay AID588549 (Broad Institute, 2011).
The whole screen tested about 360,000 compounds, of which about 780 (0.22%) were called active. The sample holds actives, similar compounds and a random draw of the others, so the mix is not that of the screen. No stated cut-off is given here; in the data, active means inhibition above about 8.5% (passing the limit was not always enough); inconclusive means no clear call, values can overlap the other calls.

test system: Mycobacterium tuberculosis FadD28 fatty-acid-AMP ligase; experiment: inhibitors of FadD28 bisubstrate probe binding, primary screen, biochemical, fluorescence polarization, single point (AID 588549); settings: at 12.5 µM, hits give high values

Q: Which inhibition does the source give for COc1ccccc1NC(=O)CSc1nnc(Cn2nnc(-c3ccccc3)n2)n1-c1ccccc1 here?
A: -2.49% (inactive)

Q: For CN(C)c1ccc(Nc2c3c4c(cccc4n(C)c2=O)C(=O)c2ccccc2-3)cc1, which inhibition is on record?
A: -0.49% (inactive)

Q: With O=C1c2ccccc2C(=O)N1c1ccccc1S(=O)C(F)(F)F (stereo unspecified) as the compound, how does the inhibition read?
A: -3.78% (inactive)

Q: Which inhibition does the source give for COc1ccc(OC)c(C(=O)c2coc3ccc(O)c(CN4CCOCC4)c23)c1 here?
A: -2.66% (inactive)

Q: How did the inhibition turn out when Cc1ccc(-c2csc(NCCc3nc4cc(Cl)c(Cl)cc4n3CCOCCO)n2)cc1 was run?
A: -0.743% (inactive)

Q: How did the inhibition turn out when N#Cc1ccc(C(=O)OCC(=O)NC(=O)NC2CCCCC2)cc1 was run?
A: -1.55% (inactive)

Q: With COc1ccc(C(=O)c2c(C)c(CCC#N)n3ccccc23)c(OC)c1 as the compound, how does the inhibition read?
A: -2.38% (inactive)

Q: How did the inhibition turn out when OC(CNC1CCCC1)COc1ccc(F)cc1 (stereo unspecified) was run?
A: -4.58% (inactive)

Q: Which inhibition does the source give for CC(=O)Nc1cccc(/C(C)=N/NC(=O)c2c(-c3ccccc3Cl)noc2C)c1 here?
A: -2.25% (inactive)

Q: How did the inhibition turn out when CN(C(=O)C1CCN(c2ncnc3c2nc2n3CCCCC2)CC1)C1CCCCC1 was run?
A: -3.36% (inactive)

Q: CCCCn1c(N)c(N2CCOCC2)c(=O)n(CC(=O)NCCc2ccccc2)c1=O was tested. Which inhibition did it give?
A: 0% (inactive)

Q: With COc1ccc(C(=O)NCc2ccc(C)cc2)cc1S(=O)(=O)N1CCCC1 as the compound, how does the inhibition read?
A: 28% (active)

Q: How did the inhibition turn out when CCn1nnc2cc(C(=O)Nc3ccc(C(=O)OC(C)C)cc3)ccc21 was run?
A: -3.75% (inactive)

Q: With COC(=O)c1cc(Oc2ccc(S(=O)(=O)N3CCOCC3)cc2[N+](=O)[O-])cc(C(=O)OC)c1 as the compound, how does the inhibition read?
A: 0.28% (inactive)

Q: How did the inhibition turn out when CCOc1ccc(CCNC(=O)CN2C(=O)NC3(CCc4ccccc43)C2=O)cc1OCC (stereo unspecified) was run?
A: -4.62% (inactive)

Q: Which inhibition does the source give for O=S(=O)(NCCCCCCNS(=O)(=O)c1c(F)cccc1F)c1ccc2c(c1)OCCO2 here?
A: -2.1% (inactive)

Q: How did the inhibition turn out when C=CCSc1ccc(S(=O)(=O)N2CCN(C)CC2)cn1 was run?
A: -0.339% (inactive)

Q: With CCC(=O)Nc1cccc(NC(=O)CSc2nnc(-c3ccc(NS(C)(=O)=O)cc3)n2C)c1 as the compound, how does the inhibition read?
A: 1.19% (inactive)

Q: CC(=O)c1nn(-c2cccc(C(F)(F)F)c2)c(=O)[nH]c1=O was tested. Which inhibition did it give?
A: -2.32% (inactive)

Q: How did the inhibition turn out when COCCNC(=O)CN(Cc1ccco1)C(=O)CCC(=O)Nc1nccs1 was run?
A: -3.92% (inactive)

Q: For NNC(=O)COc1ccc(C2SCCS2)cc1, which inhibition is on record?
A: -1.11% (inactive)

Q: For CCN(CC(=O)NCc1ccc(F)cc1)S(=O)(=O)c1ccc(Cl)s1, which inhibition is on record?
A: -3.08% (inactive)

Q: Which inhibition does the source give for CC(=O)Nc1ccc(S(=O)(=O)NCCC(=O)N2CCN(c3ccccc3Cl)CC2)cc1 here?
A: -0.39% (inactive)

Q: With Cc1ccc(NC(=O)CN2C(=O)NC(C)(c3ccc(Cl)cc3)C2=O)c(Br)c1 (stereo unspecified) as the compound, how does the inhibition read?
A: -1.17% (inactive)

Q: How did the inhibition turn out when COc1c(C)cc(C(=O)C2CCCN(S(=O)(=O)c3c(C)noc3C)C2)cc1C (stereo unspecified) was run?
A: -0.846% (inactive)

Q: With CC/C(=N\NC(=O)c1ccccc1O)c1c(O)n(Cc2ccccc2)c(=O)[nH]c1=O as the compound, how does the inhibition read?
A: 17.8% (active)

Q: Which inhibition does the source give for COCCNC(=O)Nc1ccc2nc(-c3ccco3)c(-c3ccco3)nc2c1 here?
A: 20.8% (active)

Q: Which inhibition does the source give for COc1cccc2c(C)c(C(=O)O)[nH]c12 here?
A: 15.1% (active)

Q: With C=C1c2c(Cl)ccc(O)c2C(O)=C2C(=O)[C@]3(O)C(O)=C(C(N)=O)C(=O)[C@@H](N(C)C)[C@@H]3[C@@H](O)C12 (stereo partly specified) as the compound, how does the inhibition read?
A: 11.1% (active)

Q: CCCN(C(=O)c1nc2nccc(C)n2n1)c1c(N)n(Cc2ccccc2)c(=O)[nH]c1=O was tested. Which inhibition did it give?
A: 0.906% (inactive)

Q: Which inhibition does the source give for CC(C)C(NC(=O)c1c(F)cccc1F)C(=O)NNC(=O)c1ccccc1 (stereo unspecified) here?
A: -3.91% (inactive)

Q: With CS(=O)(=O)N(Cc1ccccc1)c1ccc(C(=O)NN=C2CCCCCC2)cc1 as the compound, how does the inhibition read?
A: -7.2% (inactive)

Q: Which inhibition does the source give for Cc1noc(C)c1-c1ccc(C(=O)NCc2ccncc2)c2occc12 here?
A: -2.15% (inactive)

Q: Cc1ccc(CNC(=O)CCNS(=O)(=O)c2cccc3nonc23)cc1 was tested. Which inhibition did it give?
A: 0.736% (inactive)

Q: For C[C@H]([C@@H](O)[C@@H](O)[C@@H](C)C(C)(C)C)[C@H]1CC[C@H]2C3CC[C@H]4C[C@H](OS(=O)(=O)O)[C@@H](OS(=O)(=O)O)C[C@]4(C)[C@H]3CC[C@]12C (stereo partly specified), which inhibition is on record?
A: -4.53% (inactive)

Q: CCc1nc2c(OCCOc3ccccc3)cccn2c1N(C)C(=O)c1cccs1 was tested. Which inhibition did it give?
A: -4.76% (inactive)

Q: How did the inhibition turn out when O=C(Nc1cc(=O)[nH]c2ncnn12)c1ccccc1Cl was run?
A: 0.264% (inactive)

Q: For OC1CN=C2Sc3ccccc3N2C1 (stereo unspecified), which inhibition is on record?
A: -1.93% (inactive)

Q: How did the inhibition turn out when Cc1nnc(CN(C)Cc2cn[nH]c2-c2ccc(-c3ccccc3)cc2)o1 was run?
A: -1.34% (inactive)

Q: With Cc1ccc(NC(=O)C(c2ccccc2)N2CCN(C(=O)c3ccco3)CC2)cc1 (stereo unspecified) as the compound, how does the inhibition read?
A: -0.809% (inactive)

Q: For Cc1ccc(S(=O)(=O)N(C)c2ccc(OCC(=O)OCc3ccc(C#N)cc3)cc2)cc1, which inhibition is on record?
A: -1.59% (inactive)

Q: Which inhibition does the source give for CCN1CC(CN(C)Cc2nc(-c3ccc(Cl)cc3)no2)CC1=O (stereo unspecified) here?
A: -0.366% (inactive)

Q: For CCC(C)C(CO)NC(=O)/C=C/[C@H]1O[C@@H](n2cnc3c(NC(=O)c4ccccc4)ncnc32)[C@H](O)[C@@H]1O (stereo partly specified), which inhibition is on record?
A: -0.392% (inactive)

Q: With O=C(O)C(c1ccccc1)N1C(=O)/C(=C\c2ccc(-c3cccc(Cl)c3)o2)SC1=S (stereo unspecified) as the compound, how does the inhibition read?
A: 13% (active)

Q: Which inhibition does the source give for COCCNC(=O)CCCn1c(=O)c2ccccc2n(Cc2cccc([N+](=O)[O-])c2)c1=O here?
A: -2.03% (inactive)

Q: For COc1ccc(C(=O)Nc2ccnn2C2CCN(Cc3ccncc3)CC2)cc1, which inhibition is on record?
A: -2.54% (inactive)

Q: With Cn1c(=O)cc(SCC(=O)N2CCCC2)c2cc(Cl)ccc21 as the compound, how does the inhibition read?
A: -4.85% (inactive)

Q: With COc1ccc(CCNC(=S)NC(=O)/C=C/c2ccc(C)cc2)cc1OC as the compound, how does the inhibition read?
A: -0.381% (inactive)

Q: COc1cc(OC)cc(C(=O)NC2CCN(C(=O)N3c4ccccc4Sc4ccccc43)CC2)c1 was tested. Which inhibition did it give?
A: -5.05% (inactive)

Q: Which inhibition does the source give for Cc1nn(C)c(Cl)c1CN1CCC(n2nccc2NC(=O)C2CCCC2)CC1 here?
A: 1.24% (inactive)

Q: O=C(O)c1ccc(N/N=C/c2ccc3ncccc3c2)cc1 was tested. Which inhibition did it give?
A: -1.11% (inactive)

Q: For CCS(=O)(=O)Nc1ccc(C2=NN(S(=O)(=O)c3ccc(F)cc3)C(c3ccco3)C2)cc1 (stereo unspecified), which inhibition is on record?
A: -3.77% (inactive)

Q: Which inhibition does the source give for O=C(OCC(=O)N1CCN(c2ccccc2)CC1)c1ccc([N+](=O)[O-])s1 here?
A: 0.124% (inactive)

Q: With CCOc1ccc(CN(C)C(=O)c2ccc(=O)[nH]c2)cc1 as the compound, how does the inhibition read?
A: -0.407% (inactive)

Q: How did the inhibition turn out when COc1ccc(NC(=O)CN(C)C(=O)c2cccc(S(=O)(=O)N3CCN(c4ccccc4)CC3)c2)cc1 was run?
A: -1.23% (inactive)

Q: How did the inhibition turn out when CCN(CC)C(=O)C1=C(C)N(Cc2ccc(F)cc2)C(=O)C(CC(=O)NC2CCCC2)C1 (stereo unspecified) was run?
A: -3.83% (inactive)
